Compounds without any hit were thinned out: in the full panel of roughly 83,000, 20% have a hit.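 Growth was measured after 48 h exposure to one concentration of compound in 96-well plates. Values under 10 count as active.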 Values without a mark were called inactive. Activity calls are given as the source filed them.
Tests used:
Test in all cases: NCI-60 one-dose screen, 48 h (100 = growth as untreated, 0 = no growth, -100 = all killed)
Conditions in all cases: 10 µM
NCI-H23 lung = tested on: NCI-H23 lung
NCI-H226 lung = tested on: NCI-H226 lung
NCI-H460 lung = tested on: NCI-H460 lung
HOP-92 NSCLC = tested on: HOP-92 NSCLC
A549/ATCC NSCLC = tested on: A549/ATCC NSCLC
786-0 renal = tested on: 786-0 renal
COLO 205 colon = tested on: COLO 205 colon
NCI-H522 lung = tested on: NCI-H522 lung

Structure (SMILES)	growth (NCI-H23 lung)	growth (NCI-H226 lung)	growth (NCI-H460 lung)	growth (HOP-92 NSCLC)	growth (A549/ATCC NSCLC)	growth (786-0 renal)	growth (COLO 205 colon)	growth (NCI-H522 lung)
Nc1cc(-c2ccncc2)c[nH]c1=O	102%	103%	110%	90.9%	106%	103%	113%	
COc1ccc(-c2nn(-c3cccc(Cl)c3)cc2-c2cc(-c3cccs3)[nH]c(=S)n2)cc1	15.7%	58.9%	43.8%	94%	39.7%	38.4%	52.4%	46.5%
COc1ccccc1-n1c(-c2sc(NC(C)=O)nc2C)n[nH]c1=S	101%	106%	110%	105%	104%	106%	116%	102%
C[C@]12CCC3c4ccc(O)cc4C[C@@H](CCCCCCCCCS(=O)CCCC(F)(F)C(F)(F)F)C3C1CC[C@@H]2O (some centres not stated)	84.8%	94.2%	67.7%	78%	67.9%	96.1%	93.7%	
C=CCN(CC=C)C(=O)[C@H](CC)[C@@H]1CC[C@@H](C)[C@@H]([C@H](C)[C@@H](O)[C@@H](C)C(=O)[C@H](CC)C2O[C@]3(C=CC(=O)[C@]4(CC[C@@](C)([C@H]5CC[C@](O)(CC)[C@H](C)O5)O4)O3)[C@H](C)C[C@@H]2C)O1 (some centres not stated)	18.6%	13.8%	15.2%	-8.35% (active)	24.1%	44.3%	1.18% (active)	11.6%
Cc1cc(SCc2ccccc2)nc(N)n1	97.3%	115%	111%	85.2%	105%	79.1%	127%	
CC1=CC2C(C(O)CC3(C)C2CC(C)C32OCOC23COCO3)C2(C)C/C(=C/O)C(=O)C=C12 (configuration not stated)	-0.378% (active)	78.4%	7.96% (active)	94.1%	41.8%	58.8%	-14.4% (active)	-26.7% (active)
O=C(N/N=C/c1ccc(Cl)cc1)c1ccccc1Nc1cccc(C(F)(F)F)c1	91.2%	81.2%	86.8%	73.7%		86%	108%	77.9%
COc1ccc(-c2nn(-c3cccc(Cl)c3)cc2C=C(C#N)C#N)cc1	-45.2% (active)	25.4%	1.56% (active)	11%	19.1%	-8.39% (active)	-9.68% (active)	-12.1% (active)
Cc1cc(CCNC=O)c(C)c2c1sc1ccccc12	86.6%	77.2%	104%	91.2%	82.9%	106%	124%	101%
COc1ccc(C(=O)c2ccccc2CN2C(=O)c3ccccc3C2=O)cc1	91.7%	102%	105%	86.7%	98.9%	101%	118%	95.3%
COc1ccc(/C(C#N)=C/c2cccc(OC)c2OC)cc1	80%	89%	108%	86.4%	67.5%	93.8%	88.8%	58.8%
COc1ccc2nc3cc(Cl)ccc3c(Nc3cc(CN4CCCC4)c(O)c(CN4CCCC4)c3)c2n1	-29.4% (active)	-32.1% (active)	4.16% (active)	-16.4% (active)	9.53% (active)	0.406% (active)	-48.5% (active)	
COc1cc(-c2nn(-c3cccc(NC(=O)CN4CCOCC4)c3)cc2-c2cccnc2)ccc1Cl	90.9%	82.2%	84%	50.4%	83.8%	94.6%	88.3%	49.1%
CN1CCN(CCC(=O)Nc2cccc(-n3cc(-c4ccncc4)c(-c4ccc(Cl)c(O)c4)n3)c2)CC1	46.4%	66.6%	13.4%	27.9%	30.2%	32.2%	12.8%	16.9%
CCC1NC(=O)c2cc(S(N)(=O)=O)c(Cl)cc2N1 (configuration not stated)	108%	102%	114%	91.2%	104%	116%	109%	
